# Reference: PubChem BioAssay AID1159580 (chemical genetic matrix, 2015)
# Values joined by “and” are separate entries in the source; they are usually repeats but may differ in a detail not shown here. Equal entries are not always repeated. Out of some 5,500 compounds screened, about 2,000 (36%) were called active. Roughly 18% stayed inconclusive and do not appear here. Rule as the data show it: active = normalized growth mostly below about 0.91 (no sharp cut-off); inconclusive = no clear call, values can overlap the other calls; inactive = mostly above about 0.92. Some of the results follow. The source holds several records for some structures; these can differ, active in one and inactive in another.
# Assay: chemical genetic growth profiling, strain panel (AID 1159580);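 also: tested at 20 µM; growth read once vehicle control cultures reached saturation at 30 °C; 1 = growth at the plate median or of vehicle wells; lower values mean less growth of the strain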
# Conditions: S. cerevisiae deletion strains, growth OD
compound,measurement,setting,value
O=C(O)CCc1nc(-c2ccccc2)c(-c2ccccc2)o1,normalized growth,"locus YAL013W, strain DEP1, stronger effect = lower value",0.974 (inactive)
same,normalized growth,"locus YAL021C, strain ccr4, stronger effect = lower value",0.966 (inactive)
same,normalized growth,"locus YAL026C, strain drs2, stronger effect = lower value",0.929 (inactive)
same,normalized growth,"locus YAL030W, strain snc1, stronger effect = lower value",0.958 (inactive)
same,normalized growth,"locus YAL040C, strain CLN3, stronger effect = lower value",0.978 (inactive)
same,normalized growth,"locus YBL061C, strain skt5, stronger effect = lower value",0.965 (inactive)
same,normalized growth,"locus YBR009C, strain hhf1, stronger effect = lower value",0.964 (inactive)
same,normalized growth,"locus YBR023C, strain chs3, stronger effect = lower value",0.979 (inactive)
same,normalized growth,"locus YBR171W, strain sec66, stronger effect = lower value",0.949 (inactive)
same,normalized growth,"locus YBR229C, strain ROT2, stronger effect = lower value",0.929 (active)
same,normalized growth,"locus YBR231C, strain swc5, stronger effect = lower value",0.96 (inactive)
same,normalized growth,"locus YBR279W, strain paf1, stronger effect = lower value",0.975 (inactive)
same,normalized growth,"locus YCL011C, strain gbp2, stronger effect = lower value",0.943 (inactive)
same,normalized growth,"locus YCL016C, strain dcc1, stronger effect = lower value",0.954 (inactive)
same,normalized growth,"locus YCL061C, strain MRC1 (second series), stronger effect = lower value",0.996 (inactive)
same,normalized growth,"locus YCL061C, strain MRC1, stronger effect = lower value",0.92 (active)
same,normalized growth,"locus YCL069W, strain vba3, stronger effect = lower value",0.965 (inactive)
same,normalized growth,"locus YCR088W, strain abp1, stronger effect = lower value",0.962 (inactive)
same,normalized growth,"locus YDL005C, strain med2, stronger effect = lower value",0.959 (inactive)
same,normalized growth,"locus YDL040C, strain nat1, stronger effect = lower value",0.955 (inactive)
same,normalized growth,"locus YDL101C, strain DUN1, stronger effect = lower value",0.995 (inactive)
same,normalized growth,"locus YDR001C, strain nth1, stronger effect = lower value",0.925 (inactive)
same,normalized growth,"locus YDR069C, strain doa4, stronger effect = lower value",0.954 (inactive)
same,normalized growth,"locus YDR137W, strain rgp1, stronger effect = lower value",0.925 (inactive)
same,normalized growth,"locus YDR150W, strain NUM1, stronger effect = lower value",1 (inactive) and 1.04 (inactive)
same,normalized growth,"locus YDR159W, strain sac3, stronger effect = lower value",0.916 (inactive)
same,normalized growth,"locus YDR195W, strain ref2",0.969 (inactive)
same,normalized growth,"locus YDR297W, strain sur2, stronger effect = lower value",0.955 (inactive)
same,normalized growth,"locus YDR334W, strain swr1, stronger effect = lower value",0.948 (inactive)
same,normalized growth,"locus YDR335W, strain msn5, stronger effect = lower value",0.965 (inactive)
same,normalized growth,"locus YDR363W, strain ESC2, stronger effect = lower value",0.979 (inactive)
same,normalized growth,"locus YDR392W, strain spt3, stronger effect = lower value",0.831 (inactive)
same,normalized growth,"locus YEL003W, strain gim4, stronger effect = lower value",0.943 (inactive)
same,normalized growth,"locus YEL037C, strain rad23, stronger effect = lower value",0.968 (inactive)
same,normalized growth,"locus YEL061C, strain CIN8 (second series), stronger effect = lower value",0.941 (inactive)
same,normalized growth,"locus YEL061C, strain CIN8, stronger effect = lower value",1 (inactive)
same,normalized growth,"locus YER002W, strain NOP16, stronger effect = lower value",0.998 (inactive)
same,normalized growth,"locus YER015W, strain faa2, stronger effect = lower value",0.974 (inactive)
same,normalized growth,"locus YER016W, strain bim1, stronger effect = lower value",0.961 (inactive)
same,normalized growth,"locus YER111C, strain swi4, stronger effect = lower value",0.958 (inactive)
same,normalized growth,"locus YER155C, strain BEM2 (second series), stronger effect = lower value",0.958 (inactive)
same,normalized growth,"locus YFR010W, strain ubp6, stronger effect = lower value",0.958 (inactive)
same,normalized growth,"locus YGL167C, strain pmr1, stronger effect = lower value",0.961 (inactive)
same,normalized growth,"locus YGL173C, strain kem1, stronger effect = lower value",0.958 (inactive)
same,normalized growth,"locus YGL227W, strain vid30, stronger effect = lower value",0.957 (inactive)
same,normalized growth,"locus YGL240W, strain doc1, stronger effect = lower value",0.95 (inactive)
same,normalized growth,"locus YGL253W, strain hxk2, stronger effect = lower value",0.957 (inactive)
same,normalized growth,"locus YGR078C, strain PAC10, stronger effect = lower value",0.909 (active)
same,normalized growth,"locus YGR229C, strain SMI1, stronger effect = lower value",0.976 (inactive)
same,normalized growth,"locus YHR013C, strain ard1, stronger effect = lower value",0.938 (inactive)
same,normalized growth,"locus YHR027C, strain rpn1, stronger effect = lower value",0.971 (inactive)
same,normalized growth,"locus YHR030C, strain SLT2, stronger effect = lower value",0.935 (inactive) and 1.03 (inactive)
same,normalized growth,"locus YHR079C, strain IRE1, stronger effect = lower value",0.967 (inactive)
same,normalized growth,"locus YHR087W, strain rtc3, stronger effect = lower value",0.925 (inactive)
same,normalized growth,"locus YHR142W, strain chs7, stronger effect = lower value",0.963 (inactive)
same,normalized growth,"locus YJL092W, strain hpr5, stronger effect = lower value",0.949 (inactive)
same,normalized growth,"locus YJL095W, strain BCK1 (second series), stronger effect = lower value",0.959 (inactive)
same,normalized growth,"locus YJL095W, strain BCK1, stronger effect = lower value",0.901 (inactive)
same,normalized growth,"locus YJL115W, strain asf1, stronger effect = lower value",0.956 (inactive)
same,normalized growth,"locus YJL129C, strain trk1, stronger effect = lower value",0.926 (inactive)
same,normalized growth,"locus YJL154C, strain vps35, stronger effect = lower value",0.966 (inactive)
same,normalized growth,"locus YJL164C, strain tpk1, stronger effect = lower value",0.954 (inactive)
same,normalized growth,"locus YJL166W, strain qcr8, stronger effect = lower value",0.976 (inactive)
same,normalized growth,"locus YJR043C, strain POL32, stronger effect = lower value",0.959 (inactive)
same,normalized growth,"locus YJR066W, strain TOR1, stronger effect = lower value",0.884 (inactive)
same,normalized growth,"locus YJR075W, strain HOC1, stronger effect = lower value",0.888 (active)
same,normalized growth,"locus YKL160W, strain elf1, stronger effect = lower value",0.982 (inactive)
same,normalized growth,"locus YKL190W, strain CNB1, stronger effect = lower value",0.983 (inactive)
same,normalized growth,"locus YKR026C, strain gcn3, stronger effect = lower value",0.958 (inactive)
same,normalized growth,"locus YKR091W, strain srl3, stronger effect = lower value",0.957 (inactive)
same,normalized growth,"locus YLL001W, strain dnm1, stronger effect = lower value",0.973 (inactive)
same,normalized growth,"locus YLL026W, stronger effect = lower value",0.965 (inactive)
same,normalized growth,"locus YLL041C, strain sdh2, stronger effect = lower value",0.961 (inactive)
same,normalized growth,"locus YLR027C, strain aat2, stronger effect = lower value",0.966 (inactive)
same,normalized growth,"locus YLR039C, strain RIC1, stronger effect = lower value",0.994 (inactive)
same,normalized growth,"locus YLR058C, strain SHM2 (second series), stronger effect = lower value",0.929 (active)
same,normalized growth,"locus YLR085C, strain ARP6, stronger effect = lower value",0.92 (inactive)
same,normalized growth,"locus YLR113W, strain HOG1, stronger effect = lower value",0.787 (active)
same,normalized growth,"locus YLR221C, strain rsa3, stronger effect = lower value",0.935 (inactive)
same,normalized growth,"locus YLR258W, strain gsy2, stronger effect = lower value",0.955 (inactive)
same,normalized growth,"locus YLR262C, strain YPT6 (second series), stronger effect = lower value",0.951 (inactive)
same,normalized growth,"locus YLR262C, strain YPT6, stronger effect = lower value",1.02 (inactive)
same,normalized growth,"locus YLR320W, strain mms22, stronger effect = lower value",0.933 (inactive)
same,normalized growth,"locus YLR342W, strain FKS1, stronger effect = lower value",0.97 (inactive)
same,normalized growth,"locus YLR357W, strain rsc2, stronger effect = lower value",0.985 (inactive)
same,normalized growth,"locus YLR370C, strain arc18, stronger effect = lower value",0.961 (inactive)
same,normalized growth,"locus YLR384C, strain iki3, stronger effect = lower value",0.98 (inactive)
same,normalized growth,"locus YML094W, strain GIM5, stronger effect = lower value",1.02 (inactive)
same,normalized growth,"locus YML120C, strain ndi1, stronger effect = lower value",0.952 (inactive)
same,normalized growth,"locus YMR058W, strain fet3, stronger effect = lower value",0.956 (inactive)
same,normalized growth,"locus YMR125W, strain sto1, stronger effect = lower value",0.938 (inactive)
same,normalized growth,"locus YMR129W, stronger effect = lower value",0.943 (inactive)
same,normalized growth,"locus YMR205C, strain PFK2, stronger effect = lower value",0.954 (inactive)
same,normalized growth,"locus YMR219W, strain ESC1, stronger effect = lower value",0.944 (active)
same,normalized growth,"locus YMR231W, strain pep5, stronger effect = lower value",0.967 (inactive)
same,normalized growth,"locus YMR263W, strain SAP30, stronger effect = lower value",0.9 (active)
same,normalized growth,"locus YMR307W, strain GAS1, stronger effect = lower value",1 (inactive) and 0.949 (inactive)
same,normalized growth,"locus YNL071W, strain lat1, stronger effect = lower value",0.935 (inactive)
same,normalized growth,"locus YNL153C, strain GIM3, stronger effect = lower value",0.964 (inactive)
same,normalized growth,"locus YNL175C, strain NOP13, stronger effect = lower value",0.986 (inactive)
same,normalized growth,"locus YNL183C, strain NPR1, stronger effect = lower value",0.868 (inactive)
same,normalized growth,"locus YNL197C, strain WHI3, stronger effect = lower value",0.987 (inactive)
same,normalized growth,"locus YNL209W, strain ssb2, stronger effect = lower value",0.972 (inactive)
same,normalized growth,"locus YNL224C, strain SQS1, stronger effect = lower value",0.977 (inactive)
same,normalized growth,"locus YNL248C, strain rpa49, stronger effect = lower value",0.974 (inactive)
same,normalized growth,"locus YNL298W, strain CLA4 (second series), stronger effect = lower value",1 (inactive)
same,normalized growth,"locus YNL322C, strain KRE1 (second series), stronger effect = lower value",0.949 (inactive)
same,normalized growth,"locus YNL322C, strain KRE1, stronger effect = lower value",1 (inactive) and 0.926 (active)
same,normalized growth,"locus YNR030W, strain Alg12, stronger effect = lower value",1 (inactive)
same,normalized growth,"locus YNR049C, strain mso1, stronger effect = lower value",0.941 (inactive)
same,normalized growth,"locus YOR001W, strain rrp6, stronger effect = lower value",1 (inactive)
same,normalized growth,"locus YOR070C, strain gyp1, stronger effect = lower value",0.963 (inactive)
same,normalized growth,"locus YOR080W, strain dia2, stronger effect = lower value",0.957 (inactive)
same,normalized growth,"locus YOR083W, strain WHI5 (second series), stronger effect = lower value",1 (inactive)
same,normalized growth,"locus YOR083W, strain WHI5, stronger effect = lower value",0.982 (inactive)
same,normalized growth,"locus YOR106W, strain vam3, stronger effect = lower value",0.973 (inactive)
same,normalized growth,"locus YOR231W, strain MKK1, stronger effect = lower value",0.942 (inactive)
same,normalized growth,"locus YOR265W, strain rbl2, stronger effect = lower value",0.97 (inactive)
same,normalized growth,"locus YOR270C, strain vph1, stronger effect = lower value",0.952 (inactive)
same,normalized growth,"locus YOR290C, strain snf2, stronger effect = lower value",0.93 (inactive)
same,normalized growth,"locus YPL051W, strain arl3, stronger effect = lower value",0.98 (inactive)
same,normalized growth,"locus YPL055C, strain LGE1, stronger effect = lower value",0.996 (inactive)
same,normalized growth,"locus YPL078C, strain atp4, stronger effect = lower value",0.972 (inactive)
same,normalized growth,"locus YPL106C, strain sse1, stronger effect = lower value",0.869 (inactive)
same,normalized growth,"locus YPL240C, strain hsp82, stronger effect = lower value",0.963 (inactive)
same,normalized growth,"locus YPL241C, strain CIN2, stronger effect = lower value",1 (inactive) and 0.984 (inactive)
same,normalized growth,"locus YPL256C, strain CLN2, stronger effect = lower value",0.96 (inactive)
same,normalized growth,"locus YPR135W, strain CTF4, stronger effect = lower value",1.08 (inactive)
